Data as given in PubChem BioAssay (NCI).
Compounds without any hit were thinned out: in the full panel of roughly 83,000, 20% have a hit.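 Compound tested at a single concentration for 48 hours in 96-well plates; a percent growth value below 10 was scored as active.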 A number with no mark means an inactive call. The source made the active and inactive calls.

Tests used:
Assay in all cases: NCI-60 one-dose screen, 48 h (100 = growth as untreated, 0 = no growth, -100 = all killed)
HCT-15 colon = details: 10 µM unless noted
HT29 colon = details: 10 µM unless noted
SNB-19 CNS = details: 10 µM unless noted
U251 CNS = details: 10 µM unless noted
PC-3 prostate = details: 10 µM unless noted
SK-MEL-5 melanoma = details: 10 µM unless noted
UACC-62 melanoma = details: 10 µM unless noted
LOX IMVI melanoma = details: 10 µM
SK-MEL-28 melanoma = details: 10 µM unless noted
SK-MEL-2 melanoma = details: 10 µM unless noted
EKVX NSCLC = details: 10 µM unless noted
SN12C renal = details: 10 µM unless noted
UO-31 renal = details: 10 µM unless noted
TK-10 renal = details: 10 µM unless noted
ACHN renal = details: 10 µM unless noted
CAKI-1 renal = details: 10 µM unless noted
A498 renal = details: 10 µM unless noted
CCRF-CEM leukemia = details: 10 µM unless noted
MOLT-4 leukemia = details: 10 µM unless noted
SNB-75 CNS = details: 10 µM unless noted

Row | SMILES | growth (HCT-15 colon) | growth (HT29 colon) | growth (SNB-19 CNS) | growth (U251 CNS) | growth (PC-3 prostate) | growth (SK-MEL-5 melanoma) | growth (UACC-62 melanoma) | growth (LOX IMVI melanoma) | growth (SK-MEL-28 melanoma) | growth (SK-MEL-2 melanoma) | growth (EKVX NSCLC) | growth (SN12C renal) | growth (UO-31 renal) | growth (TK-10 renal) | growth (ACHN renal) | growth (CAKI-1 renal) | growth (A498 renal) | growth (CCRF-CEM leukemia) | growth (MOLT-4 leukemia) | growth (SNB-75 CNS)
1 | CCCSc1nc(Nc2ccc(S(N)(=O)=O)cc2)c(C#N)c(-c2ccc(Cl)cc2)n1 | 21.7% | 33.6% | 28.2% | -14.8% (active) | 64.3% | 55.9% | 31.1% | -96.3% (active) | 73.8% | 67.9% | 50.6% | -16.2% (active) | -68.6% (active) | -16.4% (active) | -66.8% (active) | -54.5% (active) | -41.8% (active) | 81.4% | 50.4% | 
2 | Cc1cccc(NC(=O)[C@]23CCC(C)(C)CC2C2=CCC4[C@@]5(C)C[C@@H](O)[C@H](O)[C@@](C)(CO)C5CC[C@@]4(C)[C@]2(C)CC3)c1 (some centres undefined) | -5.5% (active) | -56.1% (active) |  | 27.8% |  | -90.7% (active) |  | -75.2% (active) | 32.5% | 32.2% | 11.5% |  | 14.3% | 52.9% | 1.52% (active) | 22.8% | -11.3% (active) | 15.8% | 5.2% (active) | 43.7%
3 | CC(C)(C)OC(=O)/C=C/c1cccc2c1C(=O)NC(C)(c1cc3cc(Cl)ccc3oc1=O)N2 (centres undefined) | 40.3% | 44.3% | 42.1% | 42.4% | 12.5% | 28.4% | 36% | 41.1% | 53.7% | 43.6% | 36.2% | 50% | 20.8% | 66.2% | 19.6% | 42.4% | 102% | 24.2% | -14.6% (active) | 
4 | O=C(O)Cn1c(O)c(/C=C2/C=c3cc4c(cc3=NC2=O)OCCO4)sc1=S | 98.5% | 119% |  | 109% |  | 107% | 94.8% | 93.6% | 116% | 117% | 101% | 97.5% | 89.9% | 110% | 119% | 99.3% | 118% | 97.3% | 105% | 101%
5 | COc1ccc(-c2nc3cc(C)ccc3n2CC(=O)N=Nc2c(O)[nH]c3ccc(Br)cc23)cc1 | -66.1% (active) | -67.4% (active) | 29.2% | -63.1% (active) | 13.9% | -45.6% (active) | -42.8% (active) | -81.9% (active) | -53.8% (active) | 61.6% | -36.5% (active) | -57.8% (active) | 53.5% | 25.6% | 15.5% | 54.6% | 136% | 58.8% | 23.3% | 
6 | O=C(Cn1c(/C=C/c2ccccc2)nc2ccccc2c1=O)Nc1ccccc1 | 76.6% | 98.5% | 67.8% | 35.8% | 76.1% | 97.3% | 90.1% | 43.2% | 111% | 94.7% | 124% | 31% | 24.7% | 75.6% | 1.89% (active) | 8.48% (active) | -29.9% (active) | 71.4% |  | 
7 | O=C1/C(=C/C2=Cc3ccccc3OC2)SC(=S)N1c1ccccc1F | 107% | 110% | 98.2% | 102% | 95.7% | 105% | 88.4% | 101% | 105% | 107% | 98.8% | 103% | 82.6% | 105% | 107% | 99.1% | 122% | 97.5% | 95.2% | 
8 | Cc1cc(C)n(-c2ccc3nnc(-c4ccccc4)n3n2)n1 | 86.4% | 115% |  | 102% | 104% |  | 99.9% | 77.3% | 122% | 114% | 88.5% | 94.2% | -77.9% (active) | 95% | 104% | 74.7% | 107% | 112% |  | 94.4%
9 | C=C1CC[C@@H]2[C@]3(C)COC(c4cn[nH]c4-c4cccc(Cl)c4)O[C@@H]3CC[C@@]2(C)[C@@H]1C/C=C1/C(=O)OCC1O (some centres undefined) | -59.2% (active) | 0.309% (active) | 5.54% (active) | -85.8% (active) | -0.106% (active) | -79.6% (active) | -86.9% (active) | -100% (active) | -76.6% (active) | -23.7% (active) | 8.03% (active) | -69.6% (active) | -94.4% (active) | 3.28% (active) | -87.4% (active) | 32.6% | 151% | -14.9% (active) |  | 
10 | Cn1cc(-c2cc(N)n3nc(-c4c[nH]c5ccccc45)cc3n2)c2cccnc21 | -10.2% (active) | -38.1% (active) | 59.9% | 20% | 5.88% (active) | 23.1% | -84% (active) | -85.8% (active) | -81.6% (active) | 64.5% | 85.6% | 12.4% | 12.2% | 92% | 3.49% (active) | 23.9% | 129% | -21.5% (active) |  | 
11 | COc1ccc(N2N=C(c3ccc4c(c3)OCO4)CC2c2cccc(NC(=O)CCCNS(=O)(=O)c3ccc(F)cc3)c2)cc1 (centres undefined) | 57.8% | 61.3% |  | 59.2% |  | 48% | 66.4% | 66.4% | 75.4% | 73.5% | 52.1% |  | 56.2% | 66.8% | 59.2% | 49% | 67.6% |  | 33.4% | 50.6%
12 | COc1ccc(CCC2c3c(cc4c(c3OC)OCO4)CCN2C)cc1 (centres undefined) | -16.4% (active) | -45.6% (active) |  | -90.4% (active) |  | -98.9% (active) | -95.7% (active) | -100% (active) | -98.3% (active) | -62.7% (active) | -17.3% (active) | -18.6% (active) | -21.9% (active) | -14.7% (active) | -16.5% (active) | 0.732% (active) | 13.2% | 4.55% (active) | -4.81% (active) | 2.42% (active)
13 | COc1cc(CNC(=O)/C=C/c2ccc3c(c2)OCO3)ccc1OCc1cn(-c2ccc([N+](=O)[O-])cc2)nn1 | 97.3% | 121% |  | 96.2% |  | 89.3% | 78.9% |  | 99.9% | 118% | 71.5% | 82.6% | 78.2% | 106% | 90.5% | 64.3% | 113% | 99.5% | 72.4% | 106%
14 | Cc1ccc([C@H]2C(C(=O)c3ccc(Cl)cc3)C3(N[C@@H]2c2ccccc2)C(=O)Nc2ccc(Br)cc23)cc1 (some centres undefined) | 50.8% | 7.2% (active) |  | 47.9% | 16.7% | 88% | 45.9% | 35.9% | 77.9% | 60.2% | 65.3% | 4.02% (active) | 38.6% | 91.6% | 47% | 44% | 101% | 68.7% | 8.72% (active) | 
15 | N/N=C(\N)c1c(N)nc(=S)[nH]c1-c1ccc(Cl)cc1Cl | 111% | 111% | 93.4% | 104% | 96.8% | 108% |  | 106% | 116% | 109% | 116% | 105% | 85.8% | 147% | 107% | 96.9% | 125% | 94.6% | 90.1% | 
16 | COc1c(F)ccc(C(=O)Nc2ccc3nc(NC(=O)C4CCCN(S(=O)(=O)c5cccc(Cl)c5)C4)sc3c2)c1F (centres undefined) | 68.9% | 82.2% | 80.4% | 71.5% | 57.7% | 79.6% | 78.6% | 79.6% |  | 88.5% | 92.8% | 84.3% | 75.2% | 118% | 82.4% | 74.4% | 113% | 85.3% | 42.8% | 
17 | COc1c(F)ccc(C(=O)Nc2ccc3nc(NC(=O)C4CCCN(S(=O)(=O)c5cccc(Br)c5)C4)sc3c2)c1F (centres undefined) | 80.8% | 85.7% |  | 75% | 57.8% | 89.4% | 80.8% | 85% | 97.8% | 94.9% | 90.9% | 88.4% | 79.3% | 118% | 82.9% | 76.4% | 112% | 89.5% | 49.3% | 
